Test results taken from the supplement of paper PMC11732987, “Enantioselective OTUD7B fragment discovery through chemoproteomics screening and high-throughput optimisation” (Communications Chemistry, 2025).

Experiments:
Assay in all cases: log2 ratio of Biotin-Ahx-Ub-VS probe labelling (fragment/DMSO); higher = less target engagement (more negative = stronger competition), active = hit call of the paper (q ≤ 0.05, log2 ratio ≤ -1)
Conditions in all cases: compound concentration: 200 uM; treatment time: 3 h
USP34 = USP34 (UniProt Q70CQ2)
Method in brief: (§1)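 Labelled DUBs from HEK293T lysate were NeutrAvidin-enriched, digested with LysC and trypsin, and run by diaPASEF LC-MS/MS. Before that, each 495 µg sample in Tris/CHAPS/IGEPAL buffer with protease inhibitors was treated in triplicate with fragment at 200 µM or vehicle for 3 h, then with Biotin-Ahx-Ub-VS at 0.5 µM final for 1 h. Values are average log2 ratios of fragment over vehicle by unpaired t-test, based on global-median-normalised Spectronaut label-free quantities from proteins with ≥2 unique peptides.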

USP36 = molecular target: T1, USP36 (UniProt Q9P275)
T1 sequence (whole entry): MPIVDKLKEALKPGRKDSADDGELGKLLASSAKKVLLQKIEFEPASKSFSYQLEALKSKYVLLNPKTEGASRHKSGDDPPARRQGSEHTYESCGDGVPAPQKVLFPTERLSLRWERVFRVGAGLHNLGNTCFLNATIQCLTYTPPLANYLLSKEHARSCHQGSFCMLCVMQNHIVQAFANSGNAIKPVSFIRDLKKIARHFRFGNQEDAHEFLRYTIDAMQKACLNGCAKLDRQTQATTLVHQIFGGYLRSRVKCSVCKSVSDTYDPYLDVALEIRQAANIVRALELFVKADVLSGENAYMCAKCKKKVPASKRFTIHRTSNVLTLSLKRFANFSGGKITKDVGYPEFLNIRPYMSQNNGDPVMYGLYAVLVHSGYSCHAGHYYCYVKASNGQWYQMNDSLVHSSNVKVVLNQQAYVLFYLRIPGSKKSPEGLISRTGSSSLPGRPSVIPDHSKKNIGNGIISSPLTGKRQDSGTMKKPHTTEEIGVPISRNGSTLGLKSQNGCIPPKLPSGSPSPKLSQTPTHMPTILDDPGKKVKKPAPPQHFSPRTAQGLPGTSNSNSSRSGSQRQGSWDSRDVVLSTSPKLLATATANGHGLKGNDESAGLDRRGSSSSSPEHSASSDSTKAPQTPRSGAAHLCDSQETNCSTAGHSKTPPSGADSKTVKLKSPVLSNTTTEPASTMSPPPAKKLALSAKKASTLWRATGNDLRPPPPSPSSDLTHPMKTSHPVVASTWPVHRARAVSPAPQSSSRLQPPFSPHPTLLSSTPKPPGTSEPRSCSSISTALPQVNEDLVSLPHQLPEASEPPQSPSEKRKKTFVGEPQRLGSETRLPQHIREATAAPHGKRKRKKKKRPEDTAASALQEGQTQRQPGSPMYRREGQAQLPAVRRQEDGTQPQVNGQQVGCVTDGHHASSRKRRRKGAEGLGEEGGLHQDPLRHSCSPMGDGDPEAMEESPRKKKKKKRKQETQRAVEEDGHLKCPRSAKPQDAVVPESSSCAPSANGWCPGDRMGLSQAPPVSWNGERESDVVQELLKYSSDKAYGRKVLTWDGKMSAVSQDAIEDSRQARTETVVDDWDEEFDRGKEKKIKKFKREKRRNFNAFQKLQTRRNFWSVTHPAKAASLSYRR
Method in brief: as §1

USP38 = molecular target: T2, USP38 (UniProt Q8NB14)
T2 sequence (whole entry): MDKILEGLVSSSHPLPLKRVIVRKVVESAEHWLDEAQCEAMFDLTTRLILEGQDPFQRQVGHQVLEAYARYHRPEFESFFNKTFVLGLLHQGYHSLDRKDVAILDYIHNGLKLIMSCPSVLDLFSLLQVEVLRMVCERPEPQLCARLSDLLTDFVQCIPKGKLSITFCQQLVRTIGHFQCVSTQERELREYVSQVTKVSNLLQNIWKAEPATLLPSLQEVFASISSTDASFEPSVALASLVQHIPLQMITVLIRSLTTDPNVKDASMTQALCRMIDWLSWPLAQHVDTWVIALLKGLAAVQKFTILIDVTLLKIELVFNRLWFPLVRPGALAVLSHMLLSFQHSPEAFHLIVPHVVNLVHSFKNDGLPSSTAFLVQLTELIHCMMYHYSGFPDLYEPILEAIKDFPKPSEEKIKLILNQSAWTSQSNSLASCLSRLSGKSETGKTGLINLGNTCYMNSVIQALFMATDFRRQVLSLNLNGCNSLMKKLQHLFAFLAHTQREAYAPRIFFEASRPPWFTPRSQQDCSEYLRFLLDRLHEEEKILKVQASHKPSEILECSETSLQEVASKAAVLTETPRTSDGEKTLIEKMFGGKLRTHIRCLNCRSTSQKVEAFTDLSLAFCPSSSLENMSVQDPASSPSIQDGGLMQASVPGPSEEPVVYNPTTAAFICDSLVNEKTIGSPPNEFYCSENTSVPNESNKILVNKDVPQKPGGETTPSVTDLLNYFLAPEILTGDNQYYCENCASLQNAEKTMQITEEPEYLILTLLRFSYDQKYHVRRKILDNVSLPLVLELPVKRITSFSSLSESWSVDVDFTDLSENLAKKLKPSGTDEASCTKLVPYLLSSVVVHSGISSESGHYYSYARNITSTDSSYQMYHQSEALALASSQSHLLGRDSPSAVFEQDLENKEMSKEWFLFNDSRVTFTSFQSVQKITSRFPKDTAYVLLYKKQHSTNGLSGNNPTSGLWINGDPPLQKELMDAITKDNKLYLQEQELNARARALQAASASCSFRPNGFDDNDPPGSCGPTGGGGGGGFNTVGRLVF
Method in brief: as §1

USP39 = molecular target: T3, USP39 (UniProt Q53GS9)
T3 sequence (whole entry): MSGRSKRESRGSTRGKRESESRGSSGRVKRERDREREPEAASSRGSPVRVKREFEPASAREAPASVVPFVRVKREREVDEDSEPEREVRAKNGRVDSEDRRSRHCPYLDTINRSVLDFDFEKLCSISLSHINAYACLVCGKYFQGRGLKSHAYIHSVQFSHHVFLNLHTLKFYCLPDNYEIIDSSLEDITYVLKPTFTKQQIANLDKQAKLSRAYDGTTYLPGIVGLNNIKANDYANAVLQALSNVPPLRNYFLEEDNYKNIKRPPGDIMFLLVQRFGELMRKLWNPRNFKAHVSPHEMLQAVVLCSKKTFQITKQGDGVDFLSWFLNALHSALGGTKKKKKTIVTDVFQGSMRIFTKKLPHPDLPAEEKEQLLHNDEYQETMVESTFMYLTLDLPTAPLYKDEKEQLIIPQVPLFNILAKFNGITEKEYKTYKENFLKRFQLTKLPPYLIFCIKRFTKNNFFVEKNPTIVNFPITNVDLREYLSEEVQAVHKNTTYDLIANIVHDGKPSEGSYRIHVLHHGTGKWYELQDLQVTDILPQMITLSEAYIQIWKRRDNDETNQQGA
Method in brief: as §1

USP4 = molecular target: T4, USP4 (UniProt Q13107)
T4 sequence (whole entry): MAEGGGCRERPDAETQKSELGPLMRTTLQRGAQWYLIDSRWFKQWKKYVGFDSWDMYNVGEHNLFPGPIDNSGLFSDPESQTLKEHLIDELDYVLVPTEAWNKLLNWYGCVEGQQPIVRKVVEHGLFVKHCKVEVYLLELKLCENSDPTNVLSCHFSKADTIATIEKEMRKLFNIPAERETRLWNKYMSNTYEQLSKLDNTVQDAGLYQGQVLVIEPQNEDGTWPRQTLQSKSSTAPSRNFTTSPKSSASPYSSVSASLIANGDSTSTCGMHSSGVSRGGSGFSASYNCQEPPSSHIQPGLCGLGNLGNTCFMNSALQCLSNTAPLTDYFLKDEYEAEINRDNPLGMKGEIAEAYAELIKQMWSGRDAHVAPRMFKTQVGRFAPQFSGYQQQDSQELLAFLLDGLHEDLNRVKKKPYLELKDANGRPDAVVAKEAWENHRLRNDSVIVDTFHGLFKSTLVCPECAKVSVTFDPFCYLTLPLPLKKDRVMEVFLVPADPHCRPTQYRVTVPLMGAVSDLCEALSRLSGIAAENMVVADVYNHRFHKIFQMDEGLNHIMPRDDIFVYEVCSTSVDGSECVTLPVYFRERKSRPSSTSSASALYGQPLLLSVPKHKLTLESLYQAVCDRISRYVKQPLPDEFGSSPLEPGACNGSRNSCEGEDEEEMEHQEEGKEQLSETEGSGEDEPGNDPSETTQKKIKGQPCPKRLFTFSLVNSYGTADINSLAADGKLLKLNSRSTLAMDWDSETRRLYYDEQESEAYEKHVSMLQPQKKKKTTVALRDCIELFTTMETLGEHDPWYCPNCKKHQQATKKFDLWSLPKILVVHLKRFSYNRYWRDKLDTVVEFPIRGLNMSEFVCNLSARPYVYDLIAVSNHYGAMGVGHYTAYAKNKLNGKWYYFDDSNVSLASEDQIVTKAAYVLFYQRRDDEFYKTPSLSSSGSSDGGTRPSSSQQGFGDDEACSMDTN
Method in brief: as §1

Measured: log2 ratio of Biotin-Ahx-Ub-VS probe labelling

USP34, sequence (Q70CQ2 whole entry, the tested form may be a part): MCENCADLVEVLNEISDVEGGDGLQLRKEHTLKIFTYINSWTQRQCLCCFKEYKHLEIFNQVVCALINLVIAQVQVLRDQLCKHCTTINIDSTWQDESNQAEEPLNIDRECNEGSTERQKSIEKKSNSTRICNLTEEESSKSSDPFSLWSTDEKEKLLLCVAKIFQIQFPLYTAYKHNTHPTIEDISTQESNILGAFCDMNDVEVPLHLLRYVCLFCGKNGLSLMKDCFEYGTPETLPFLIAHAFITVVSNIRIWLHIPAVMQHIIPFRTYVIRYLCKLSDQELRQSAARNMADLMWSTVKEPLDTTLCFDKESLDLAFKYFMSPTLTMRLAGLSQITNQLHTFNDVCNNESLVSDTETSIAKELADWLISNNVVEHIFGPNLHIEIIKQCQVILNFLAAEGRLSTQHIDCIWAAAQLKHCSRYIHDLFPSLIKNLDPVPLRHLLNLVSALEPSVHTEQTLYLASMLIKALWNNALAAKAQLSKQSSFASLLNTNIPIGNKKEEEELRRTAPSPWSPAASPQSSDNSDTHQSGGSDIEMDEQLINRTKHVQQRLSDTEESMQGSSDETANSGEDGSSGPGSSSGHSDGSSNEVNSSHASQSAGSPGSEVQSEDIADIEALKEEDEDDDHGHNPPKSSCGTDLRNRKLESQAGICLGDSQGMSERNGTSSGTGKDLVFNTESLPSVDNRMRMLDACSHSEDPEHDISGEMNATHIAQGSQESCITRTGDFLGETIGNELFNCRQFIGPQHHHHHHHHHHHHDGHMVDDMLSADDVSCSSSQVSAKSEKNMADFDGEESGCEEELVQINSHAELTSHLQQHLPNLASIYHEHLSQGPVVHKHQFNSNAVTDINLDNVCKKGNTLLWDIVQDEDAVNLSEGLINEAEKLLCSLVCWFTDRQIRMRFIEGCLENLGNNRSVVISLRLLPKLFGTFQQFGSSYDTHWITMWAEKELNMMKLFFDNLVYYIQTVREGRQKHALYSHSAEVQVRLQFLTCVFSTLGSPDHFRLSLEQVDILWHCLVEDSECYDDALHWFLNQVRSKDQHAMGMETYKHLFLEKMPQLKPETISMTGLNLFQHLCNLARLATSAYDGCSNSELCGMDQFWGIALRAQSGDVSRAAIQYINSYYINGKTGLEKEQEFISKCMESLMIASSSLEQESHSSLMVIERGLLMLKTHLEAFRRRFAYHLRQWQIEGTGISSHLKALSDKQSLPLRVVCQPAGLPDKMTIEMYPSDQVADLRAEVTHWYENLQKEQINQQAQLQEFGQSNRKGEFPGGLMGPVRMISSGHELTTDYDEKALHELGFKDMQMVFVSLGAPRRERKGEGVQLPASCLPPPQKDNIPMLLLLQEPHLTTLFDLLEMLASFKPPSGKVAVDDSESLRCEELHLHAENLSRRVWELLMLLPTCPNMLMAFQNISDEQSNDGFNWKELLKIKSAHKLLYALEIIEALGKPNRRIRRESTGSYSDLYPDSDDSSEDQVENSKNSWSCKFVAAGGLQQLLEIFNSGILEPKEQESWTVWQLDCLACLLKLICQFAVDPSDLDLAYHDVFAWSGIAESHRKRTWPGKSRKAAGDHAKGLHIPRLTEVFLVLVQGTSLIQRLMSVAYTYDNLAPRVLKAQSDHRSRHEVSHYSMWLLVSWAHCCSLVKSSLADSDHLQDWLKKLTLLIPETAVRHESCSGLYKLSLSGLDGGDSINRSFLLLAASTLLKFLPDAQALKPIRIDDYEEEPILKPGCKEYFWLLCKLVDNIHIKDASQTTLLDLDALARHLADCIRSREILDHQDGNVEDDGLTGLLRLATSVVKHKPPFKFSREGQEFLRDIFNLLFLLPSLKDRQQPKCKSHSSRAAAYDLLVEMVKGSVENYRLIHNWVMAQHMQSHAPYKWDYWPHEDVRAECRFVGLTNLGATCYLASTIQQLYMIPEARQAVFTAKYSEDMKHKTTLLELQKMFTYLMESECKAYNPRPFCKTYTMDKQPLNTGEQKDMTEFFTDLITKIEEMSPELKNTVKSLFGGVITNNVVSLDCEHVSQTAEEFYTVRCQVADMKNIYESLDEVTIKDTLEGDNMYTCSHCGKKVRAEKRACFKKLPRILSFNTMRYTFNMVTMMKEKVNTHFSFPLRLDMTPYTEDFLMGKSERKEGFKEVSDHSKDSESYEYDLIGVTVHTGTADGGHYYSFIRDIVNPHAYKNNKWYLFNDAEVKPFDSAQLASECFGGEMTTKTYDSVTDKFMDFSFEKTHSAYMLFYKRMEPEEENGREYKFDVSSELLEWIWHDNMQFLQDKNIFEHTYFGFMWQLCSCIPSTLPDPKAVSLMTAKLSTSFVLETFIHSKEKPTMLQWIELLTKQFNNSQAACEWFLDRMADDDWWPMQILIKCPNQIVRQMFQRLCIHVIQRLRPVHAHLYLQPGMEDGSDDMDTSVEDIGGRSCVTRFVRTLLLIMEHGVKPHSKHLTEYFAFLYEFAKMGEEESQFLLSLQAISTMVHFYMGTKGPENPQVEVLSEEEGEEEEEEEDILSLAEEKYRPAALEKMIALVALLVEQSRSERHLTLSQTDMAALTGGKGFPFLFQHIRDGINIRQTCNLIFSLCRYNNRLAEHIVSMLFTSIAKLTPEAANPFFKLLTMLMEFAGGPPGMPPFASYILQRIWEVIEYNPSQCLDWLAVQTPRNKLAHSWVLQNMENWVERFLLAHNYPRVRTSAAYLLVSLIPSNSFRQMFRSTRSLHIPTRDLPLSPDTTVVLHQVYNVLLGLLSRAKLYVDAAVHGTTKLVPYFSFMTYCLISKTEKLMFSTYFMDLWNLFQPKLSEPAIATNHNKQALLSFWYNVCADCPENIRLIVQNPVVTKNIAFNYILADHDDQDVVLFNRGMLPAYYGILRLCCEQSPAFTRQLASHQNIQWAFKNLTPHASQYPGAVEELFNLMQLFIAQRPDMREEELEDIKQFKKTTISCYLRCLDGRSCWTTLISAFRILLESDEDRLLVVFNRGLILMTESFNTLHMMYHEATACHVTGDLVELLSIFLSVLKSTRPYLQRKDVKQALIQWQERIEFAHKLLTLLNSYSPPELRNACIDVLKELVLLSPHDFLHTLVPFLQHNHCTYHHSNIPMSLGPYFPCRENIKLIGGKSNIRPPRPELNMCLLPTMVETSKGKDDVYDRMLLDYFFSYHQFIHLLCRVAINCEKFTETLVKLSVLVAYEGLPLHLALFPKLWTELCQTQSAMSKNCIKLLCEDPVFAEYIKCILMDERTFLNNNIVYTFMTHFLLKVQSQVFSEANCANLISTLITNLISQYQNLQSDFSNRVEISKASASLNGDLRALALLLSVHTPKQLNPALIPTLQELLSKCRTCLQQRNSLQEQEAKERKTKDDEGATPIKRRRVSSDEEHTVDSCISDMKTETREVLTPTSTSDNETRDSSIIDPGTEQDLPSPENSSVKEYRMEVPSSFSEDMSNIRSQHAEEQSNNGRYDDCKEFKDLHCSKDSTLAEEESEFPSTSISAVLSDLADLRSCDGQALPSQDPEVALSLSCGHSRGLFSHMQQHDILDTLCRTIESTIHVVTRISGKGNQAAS

Cl.O=C(CCl)N1CCCC(c2ncc[nH]2)C1 (stereo not given)
inactive: USP34 0.00166 | USP36 0.0764 | USP38 -0.0133 | USP39 0.00979 | USP4 0.124
